Holding throughout (assay): NCI-60 one-dose screen, 48 h (100 = growth as untreated, 0 = no growth, -100 = all killed)
Test [1] has as its system HCT-15 colon. As to conditions: 10 µM unless noted.
Test [2] relates to HT29 colon. As to conditions: 10 µM unless noted.
Test [3] has as its system SNB-75 CNS. As to conditions: 10 µM unless noted.
The test system of test [4] is SNB-19 CNS. The conditions noted are these: 10 µM unless noted.
For test [5], the system named is U251 CNS. The conditions noted are these: 10 µM unless noted.
Test [6] concerns PC-3 prostate. As to conditions: 10 µM unless noted.
Test [7] relates to SK-MEL-5 melanoma. As to conditions: 10 µM unless noted.
Test [8] relates to UACC-62 melanoma. As to conditions: 10 µM unless noted.
Test [9] deals with LOX IMVI melanoma. As to conditions: 10 µM unless noted.
In test [10] the test system is SK-MEL-28 melanoma. The conditions noted are these: 10 µM unless noted.
Test [11] relates to SK-MEL-2 melanoma. The conditions noted are these: 10 µM.
The subject of test [12] is EKVX NSCLC. The conditions noted are these: 10 µM unless noted.
The test system of test [13] is SN12C renal. As to conditions: 10 µM unless noted.
Test [14] deals with UO-31 renal. The conditions noted are these: 10 µM unless noted.
In test [15] the test system is TK-10 renal. As to conditions: 10 µM unless noted.
Test [16] concerns ACHN renal. As to conditions: 10 µM unless noted.
Test [17] has as its system A498 renal. The conditions noted are these: 10 µM unless noted.
In test [18] the test system is CCRF-CEM leukemia. As to conditions: 10 µM unless noted.
For test [19], the system named is MOLT-4 leukemia. The conditions noted are these: 10 µM unless noted.

About 83,000 compounds went through this panel and 20% of them were active in at least one assay; those are over-represented in the sample as a whole.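 Results are percent growth after 48 hours of single-concentration exposure. 100 means growth as in untreated cells, lower positive values show inhibition; negative values down to -100 show cell death.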 Values without a mark were called inactive. The source made the active and inactive calls. The calls were made as follows: active = growth percent below 10; inactive = the rest.

`CCN(CC)Cc1cc(Nc2cc(C(F)(F)F)c(C#N)c3nc4ccccc4n23)ccc1O`: the growth in test [1] is 6.22% (active); in [2], 5.33% (active); in [3], 13.5%; in [4], 18.5%; in [5], 8.94% (active); in test [6], 6.16% (active). The growth was -36.4% (active) in [7]; 9.53% (active) in test [8]; 12.2% in test [9]; 29.6% in test [10]; 4.36% (active) in test [11]; 15.8% in test [12]. Also, the growth was 5.86% (active) in test [13]; -17.4% (active) in test [14]; 10.6% in test [15]; 4.68% (active) in [16]; -14.2% (active) in test [17]; 5.56% (active) in [18]. The growth in [19] is 4.11% (active).
Regarding `Nc1c2c(c(O)c3c1=C(CO)C=N3)=NCCS2=O` (centres undefined), the growth in test [1] was 4.65% (active); in [2], -27.4% (active); in [3] it was -45.3% (active); in test [4], -93.6% (active); in test [5], -89.8% (active); in test [6], 8% (active). Also, the growth in [7] was -100% (active); in [8], -56.4% (active); in test [9], -93.4% (active); in [10], -17.4% (active); in test [11] it was -51.3% (active); in test [12], -43.1% (active). Besides, the growth in test [13] is -33.2% (active); in [14] it was -66.8% (active); in test [15], 117%; in test [16], -18.8% (active); in test [17], -45.6% (active); in [18], 4.74% (active). Moreover, the growth in [19] is -33.8% (active).
`Clc1ccc2c(NCCNc3nc(N4CCCC4)nc4ccccc34)ccnc2c1`: the growth in test [1] is -34.5% (active); in test [2], -27.2% (active); in test [3] it was 12.5%; in test [4], 25.1%; in test [5] it was -44% (active); in [6], 21.9%. For the same compound, the growth in test [7] is -97.1% (active); in [8], -56.6% (active); in test [9], -85.7% (active); in [10] it was -54.2% (active); in test [11], -42.9% (active); in test [12] it was 24.4%. Further, the growth is 3.63% (active) in test [13]; -72.3% (active) in test [14]; -47.3% (active) in [15]; -83% (active) in test [16]; -5.18% (active) in [17]; 5.08% (active) in test [18]. In addition, in [19], the growth was -5.18% (active).
For the compound `Oc1ccc(/C=N/Nc2nnc(N/N=C/c3ccc(O)cc3O)c3ccccc23)c(O)c1`, the growth is 7.14% (active) in [1]; -35.3% (active) in test [2]; -46.9% (active) in test [3]; -1.04% (active) in [4]; -25% (active) in test [5]; -50.8% (active) in test [6]. In addition, the growth is -17.7% (active) in [7]; -94.8% (active) in test [8]; -51.4% (active) in [9]; -43.3% (active) in test [10]; -58% (active) in test [11]; -18.4% (active) in test [12]. For the same compound, the growth in [13] was -28% (active); in test [14], 0% (active); in test [15], 10.5%; in test [16] it was -3.24% (active); in [17], -61.1% (active); in test [18], -51.4% (active). Also, the growth in test [19] is -26.9% (active).
For the compound `CCc1ccc(/C=C/c2ccc(O)c3ncccc23)[n+](C)c1`, the growth in test [1] is 85%; in [2], 50.9%; in test [3], 48.1%; in [4] it was 41.1%; in [5], 25.9%; in [6], 61.3%. Further, the growth in test [7] was 26.3%; in test [8] it was 35.7%; in test [9] it was 55.6%; in [10], 60.7%; in test [11] it was 78.4%; in test [12], 47%. For the same compound, the growth was 31.4% in [13]; 27.1% in test [14]; 85.5% in test [15]; 89.3% in [16]; 29.6% in [17]; 22.8% in test [18]. Besides, the growth in [19] is 7.81% (active).
For `CCCc1cc2cc(-n3nc(C)c4c3CC(C)(C)CC4=O)cc(NC3CCC(O)CC3)c2c(=O)[nH]1` (centres undefined), the growth in test [1] is 23.6%; in [2], 8.7% (active); in test [3] it was 49.4%; in test [4], 40%; in test [5], 25.6%; in test [6] it was 33%. For the same compound, the growth in test [7] is 15.8%; in test [8] it was 14.1%; in test [9], -18.4% (active); in [10] it was 36.4%; in [11] it was 41.6%; in [12], 47.7%. For the same compound, the growth in test [13] was 41.4%; in test [14] it was 29.7%; in test [15], 40.8%; in test [16], 28.8%; in test [17], 64%; in [18], 20.3%. For the same compound, the growth in test [19] was 14.7%.
